In the library only some 3.7% were active in any assay of this set; here they are far more common.
VDR inhibitor – inhibitors of human vitamin D receptor; P11473; VDR-SRC2-3 peptide fluorescence polarization, 2 h; Potency, µM, hits mostly inhibitors; actives 0.93% (n = 400,000); AID 504847
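Fluorescence polarization assay of small-molecule disruption of VDR binding to coregulator peptide SRC2-3. Compounds and controls pin-transferred, then read after 2 h incubation at ambient room temperature.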
PI5P4K alpha inh – inhibitors of human PI5P4K alpha; P48426; PI5P4Kalpha enzyme, ADP-Glo luminescence, 60 min; active compounds read low; max response, %; actives 1.2% (n = 330,000); active = max response of -50% or lower; inconclusive = between -30% and -50%; inactive = -30% or higher; also: value at the top dose of about 77 µM
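Reactions run in 0.038 M HEPES pH 7.4, 0.28 mM EGTA, 0.1% CHAPS and 5% DMSO, with PI5P4Kalpha, substrate, compound and 5 microM ATP final, one hour at room temperature. Readout is ADP-Glo luminescence.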
FEN1 inh – blocks human flap endonuclease 1; Recombinant FEN1 flap cleavage, fluorescence, 15 min; Potency, µM (top dose mostly 114 µM), hits mostly inhibitors; actives 0.35% (n = 390,000); AID 588795; also: nearly all actives have a fitted effect of over 65% in size
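With each library titrated from low to high concentration, compounds met 10 nM FEN1 for 15 min at room temperature before 50 nM substrate was added; readings at 0 and 15 min fed four-parameter Hill curve fits.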
PLK1 PBD block – blocks phosphopeptide binding to human PLK1 polo-box domain; P53350; Plk1 PBD binding of FITC phosphopeptide, fluorescence polarization; Potency, µM, most hits filed as inhibitors; actives 2.8% (n = 360,000); also: series mostly up to about 57 µM; nearly all actives have a fitted effect of over 65% in size
Target sequence (P53350 whole entry, looked up, the tested form may be a part): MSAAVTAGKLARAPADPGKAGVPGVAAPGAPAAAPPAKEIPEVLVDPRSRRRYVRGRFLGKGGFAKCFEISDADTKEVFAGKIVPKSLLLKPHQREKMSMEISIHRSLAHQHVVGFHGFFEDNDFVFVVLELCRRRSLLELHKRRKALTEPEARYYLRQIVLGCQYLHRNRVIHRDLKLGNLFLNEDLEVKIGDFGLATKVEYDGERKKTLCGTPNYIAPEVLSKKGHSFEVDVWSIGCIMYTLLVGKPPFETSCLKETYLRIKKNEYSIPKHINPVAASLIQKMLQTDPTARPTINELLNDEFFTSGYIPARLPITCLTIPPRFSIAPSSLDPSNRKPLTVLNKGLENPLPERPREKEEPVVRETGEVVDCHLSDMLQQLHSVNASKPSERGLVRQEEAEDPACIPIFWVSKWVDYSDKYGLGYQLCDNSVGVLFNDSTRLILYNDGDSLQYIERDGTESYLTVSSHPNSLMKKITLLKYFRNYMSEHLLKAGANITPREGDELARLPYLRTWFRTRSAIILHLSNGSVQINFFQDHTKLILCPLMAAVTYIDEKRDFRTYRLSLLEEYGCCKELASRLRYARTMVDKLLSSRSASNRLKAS
TCR act – activators of T cell receptors | primary human leukocytes, anti-CD3, IL-2 HTRF, 48 h | Potency, µM (series often up to 9.22 µM), actives largely listed as activators | 330,000 tested, under 10 active | AID 504894
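Compounds are tested in HTS on primary human leukocytes co-incubated with a-CD3 beads for 48 hr. IL-2 output is measured by time-resolved FRET.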
WRN helicase inh – inhibitors of human WRN helicase; Q14191; WRN helicase unwinding, fluorescent forked duplex, kinetic; Potency, µM (top dose mostly 114 µM), actives largely listed as inhibitors; actives 0.46% (n = 360,000); AID 651768; also: nearly all actives have a fitted effect of over 55% in size
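Fluorescence dequenching readout, ex 525 nm/em 598 nm, kinetic mode: forked duplex DNA (100 nM final) with adjacent fluorophore and quencher unwound by WRN (20 nM final) with 2 mM ATP. Compound preincubation 15 min, room temperature.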
Numbers stand for hits; ! = not confirmed by another sample; [ ] = remark or other dose. Unless noted, calls follow the shape of the dose curve; as a rule, active = well fitted curve in the direction sought with a large enough effect; inconclusive = small, poorly fitted or top-dose-only effect, or another doubt; inactive = no such curve, though single readings can be large; an effect the other way counts as inactive or inconclusive.

For Cc1ccc(-c2ccc(S(=O)(=O)N3CCCC3)cc2)cc1 the results were VDR inhibitor inactive, PI5P4K alpha inh inactive, FEN1 inh inactive, PLK1 PBD block inactive, TCR act inactive and WRN helicase inh inactive.
O=[N+]([O-])c1cc(/C=N\Nc2nc(-c3ccccc3)cs2)ccc1O was read as VDR inhibitor inactive, PI5P4K alpha inh -63.2, FEN1 inh inconclusive, PLK1 PBD block inconclusive, TCR act inactive and WRN helicase inh inconclusive.
CN(C)c1ccc(C=Nc2ccc(/C=C3\C=Cc4ccccc43)cc2)cc1 was read as FEN1 inh inactive.
For Nc1nc(SCC(=O)c2cccc([N+](=O)[O-])c2)n[nH]1 the results were VDR inhibitor inconclusive, PI5P4K alpha inh inactive, FEN1 inh inactive, PLK1 PBD block inconclusive, TCR act inactive and WRN helicase inh inactive.
For O=C(c1ccc([N+](=O)[O-])cc1)N1CCN(c2ncc(Br)cn2)CC1 the results were VDR inhibitor inconclusive, PI5P4K alpha inh inactive, FEN1 inh inactive, PLK1 PBD block 27µM, TCR act inactive and WRN helicase inh inactive.
Screening O=S(=O)(NCCCCNS(=O)(=O)c1cccc2cccnc12)c1cccc2cccnc12 returned FEN1 inh inactive.
CC[C@]12c3[nH]c4cc(-c5ccco5)ccc4c3CCN1C(=O)[C@@H](CC(=O)NCCCOC)C[C@@H]2C(=O)N1CCN(C(=O)c2ccco2)CC1 was read as VDR inhibitor inconclusive, PI5P4K alpha inh inconclusive, FEN1 inh inactive, PLK1 PBD block 21.2µM, TCR act inactive and WRN helicase inh inactive.
For COc1cc(/C=C2\CCC/C(=C\c3ccc(O)c(OC)c3)C2=O)ccc1O the results were VDR inhibitor 25µM!, PI5P4K alpha inh inactive, FEN1 inh inconclusive, PLK1 PBD block inactive, TCR act inactive and WRN helicase inh inactive.
For OC[C@@H]1CCC[C@@H](n2cnc3c(=S)nc[nH]c32)O1 the results were VDR inhibitor inactive and FEN1 inh inactive.
`CC(CCc1ccccc1)NC(=O)Cn1c(=O)nc(-c2ccccc2)c2cc(Cl)ccc21` (centres undefined) gave VDR inhibitor inactive and FEN1 inh inactive.
C/C=C/Cn1c(SCCCc2ccccc2)nc2c1c(=O)[nH]c(=O)n2C was read as VDR inhibitor inactive, PI5P4K alpha inh inactive, FEN1 inh inactive, PLK1 PBD block inactive, TCR act inactive and WRN helicase inh inactive.
CC1C=CC=CC=CC=CC=CC=CC=CC(OC2OC(C)C(O)C(N)C2O)CC2OC(O)(CC(O)CC(O)C(O)CCC(O)CC(O)CC(=O)OC(C)C(C)C1O)CC(O)C2C(=O)O (centres undefined) was read as VDR inhibitor inactive, PI5P4K alpha inh inactive, FEN1 inh inactive, PLK1 PBD block inconclusive, TCR act inactive and WRN helicase inh 18µM.
For COCOc1c2c(c(OCOC)c3c(OCOC)cccc13)/C(=N/N[S+](=O)([O-])c1ccc(C)cc1)C1=C2CCCC1 the results were VDR inhibitor inactive.
Screening CCOc1ccc(NC(=O)c2sc(NC(C)=O)c(C(=O)OC)c2C)cc1 returned VDR inhibitor inactive, PI5P4K alpha inh inactive, FEN1 inh inactive, PLK1 PBD block inactive, TCR act inactive and WRN helicase inh inactive.
Cc1oc(-c2cccc(Br)c2)nc1Cn1c(SCc2cccc(F)c2)nc2cccnc21 was read as VDR inhibitor inactive and FEN1 inh inactive.
For COC(=O)N1C(=O)[C@@](c2ccc(OC)cc2)(C(C)C)N1C(=O)OC the results were VDR inhibitor inactive, PI5P4K alpha inh inactive, FEN1 inh inactive, PLK1 PBD block inactive, TCR act inactive and WRN helicase inh inactive.
`COc1ccccc1NC(=O)c1cc2cc(Br)ccc2oc1=N` gave VDR inhibitor 89µM, PI5P4K alpha inh inactive, FEN1 inh inactive, PLK1 PBD block inactive, TCR act inactive and WRN helicase inh inactive.
`CCCCCC(=O)Cc1cc(O)cc2c1C(=O)Oc1cc(O)c(C(=O)O)c(CCCCC)c1O2` gave VDR inhibitor inconclusive, PI5P4K alpha inh -76, FEN1 inh inconclusive, PLK1 PBD block 24µM, TCR act inactive and WRN helicase inh 45µM.
Screening Nc1cccc(Cl)c1N1CCOCC1 returned VDR inhibitor inactive, PI5P4K alpha inh inactive, FEN1 inh inactive, PLK1 PBD block 27µM and WRN helicase inh inactive.
For CN(C)C(=O)CCc1ccc2c3c([nH]c2c1)[C@]1(CCc2ccccc2)[C@@H](C(=O)N2CCCCC2)C[C@H](CC(=O)NCc2cccc(C(F)(F)F)c2)C(=O)N1CC3 the results were VDR inhibitor inconclusive, PI5P4K alpha inh inconclusive, FEN1 inh inactive, PLK1 PBD block 27µM, TCR act inactive and WRN helicase inh inactive.
For COc1ccc(C(=O)O)cc1S(=O)(=O)NC(C)(C)C the results were VDR inhibitor inactive, PI5P4K alpha inh inactive, FEN1 inh inactive, PLK1 PBD block 24µM, TCR act inactive and WRN helicase inh inactive.
`Cc1[nH]n(-c2ccccc2)c(=O)c1C(c1ccc(C(=O)O)cc1)c1c(C)[nH]n(-c2ccccc2)c1=O` gave VDR inhibitor inactive, PI5P4K alpha inh inactive, FEN1 inh inactive, PLK1 PBD block 8.4µM, TCR act inactive and WRN helicase inh inconclusive.
For CCc1cccc(CC)c1NC(=O)/C(C#N)=C/c1ccccc1C(F)(F)F the results were VDR inhibitor 50µM, PI5P4K alpha inh inactive, FEN1 inh inactive, PLK1 PBD block inactive, TCR act inactive and WRN helicase inh inactive.
`C=CCc1cccc2cc(C(=O)Nc3ccccc3C(=O)O)c(=O)oc12` gave VDR inhibitor inactive, PI5P4K alpha inh -60.7, FEN1 inh inactive, PLK1 PBD block 11.9µM, TCR act inactive and WRN helicase inh inconclusive.
For CC[C@]12c3[nH]c4cc(CCC(=O)N(C)C)ccc4c3CCN1C(=O)[C@@H](CC(=O)NCCc1ccccn1)C[C@@H]2C(=O)N1CCN(C(=O)C2CC2)CC1 the results were VDR inhibitor inactive, PI5P4K alpha inh inactive, FEN1 inh inactive, PLK1 PBD block inactive, TCR act inactive and WRN helicase inh inactive.
For COc1cccc(-c2cncnc2NCc2ccc(OC)cc2OC)c1 the results were VDR inhibitor inactive.
`CCC[C@H]1COCCS(=O)(=O)N1Cc1ccc(F)cc1` gave FEN1 inh inactive.
O=C(c1ccc(S(=O)(=O)Cc2ccccc2F)c([N+](=O)[O-])c1)N1CCCCCC1 was read as VDR inhibitor inactive, PI5P4K alpha inh inactive, FEN1 inh inactive, PLK1 PBD block inactive, TCR act inactive and WRN helicase inh inactive.
For CCC[C@H](NC(C)=O)C(=O)N[C@H]1CC(=O)ONCCCC[C@@H](C(N)=O)NC(=O)[C@H](Cc2c[nH]c3ccccc23)NC(=O)[C@H](CCCN=C(N)N)NC(=O)[C@@H](Cc2ccc3ccccc3c2)NC(=O)[C@H](Cc2cnc[nH]2)NC1=O the results were VDR inhibitor inactive.
Screening CCOc1ccc2oc(=O)cc(CN3CCN(c4ccc(Cl)cc4)CC3)c2c1 returned VDR inhibitor inactive and FEN1 inh inactive.
COCCN(CCOC)S(=O)(=O)c1ccc(Cl)nc1 was read as VDR inhibitor inactive, PI5P4K alpha inh inactive, FEN1 inh inactive, PLK1 PBD block 21µM, TCR act inactive and WRN helicase inh inactive.
Cc1nn(C(C)C(=O)NC2C(=O)N3C(C(=O)O)=C(CSc4nnnn4C)CSC23)cc1Cl (centres undefined) was read as VDR inhibitor inactive, PI5P4K alpha inh inactive, FEN1 inh inactive, PLK1 PBD block inactive, TCR act inactive and WRN helicase inh inactive[11.6 µM].
`O=C(NCCN1C(=O)C2C3C=CC(C3)C2C1=O)NCc1ccccc1` (centres undefined) gave VDR inhibitor 89.1µM, PI5P4K alpha inh inactive, FEN1 inh inactive, PLK1 PBD block inactive, TCR act inactive and WRN helicase inh inactive.

Bioassay records: PubChem BioAssay, National Center for Advancing Translational Sciences (NCATS)
